Results as given in PubChem BioAssay (NCI).
About 79,000 compounds went through this panel and 15% of them were active in at least one assay; those are over-represented in the sample as a whole. Active and inactive are the calls of the source. Cut-off read from the data, not from the text of the source: active = growth inhibition above about 70%; inactive = the rest. Where a SMILES comes first, the peptide text is derived from it. The star is where a group is joined. ONp = O=[N+]([O-])c1ccc(O*)cc1; Cbz = O=C(OCc1ccccc1)*; OBn = c1ccc(CO*)cc1

Assays:
[1] = NCI Yeast Anticancer Drug Screen. Data for the rad50 strain (AID 155);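 note: 0% = growth of vehicle-only cultures of the same strain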; conditions: S. cerevisiae rad50 strain growth inhibition; at 50.0 µM; stronger effect = higher value
In short: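 DNA repair mutant yeast, compound exposure, growth read-out; inhibition is taken relative to vehicle.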

[2] = NCI Yeast Anticancer Drug Screen. Data for the mec2-1 strain (AID 157); conditions: S. cerevisiae mec2-1 strain, at 50.0 µM, stronger effect = higher value
In short: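 Mutant yeast (mec2-1) grown with compound; growth inhibition relative to vehicle control reported.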

[3] = NCI Yeast Anticancer Drug Screen. Data for the sgs1 mgt1 strain (AID 161);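 note: 0% = growth of cultures given vehicle only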; conditions: S. cerevisiae sgs1 mgt1 strain, at 50.0 µM, stronger effect = higher value
In short: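 Percent growth inhibition was derived by comparing compound-exposed mutant yeast with vehicle-exposed cultures. The strain carries alterations in DNA damage repair.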

[4] = NCI Yeast Anticancer Drug Screen. Data for the cln2 rad14 strain (AID 165);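 note: 0% = growth equal to vehicle treated cultures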; conditions: S. cerevisiae cln2 rad14 strain, at 50.0 µM, stronger effect = higher value
In short: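 Readout is yeast growth inhibition versus vehicle-treated controls, using a strain with cln2 and rad14 alterations exposed to compound.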

[5] = NCI Yeast Anticancer Drug Screen. Data for the bub3 strain (AID 167); conditions: S. cerevisiae bub3 mutant strain, at 50.0 µM, stronger effect = higher value
In short: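 In this screen, a yeast mutant lacking normal mitotic checkpoint function is challenged with compound. Relative growth versus vehicle gives the inhibition value.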

[6] = NCI Yeast Anticancer Drug Screen. Data for the mlh1 rad18 strain (AID 175); conditions: S. cerevisiae mlh1 rad18 strain growth inhibition; at 50.0 µM; stronger effect = higher value
In short: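 Genetically defined yeast (DNA repair-deficient) exposed to compounds; growth inhibition determined relative to vehicle.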

Measured: growth inhibition

c1ccc(C2c3ccccc3-c3ncnc(N4CCCCC4)c32)cc1 (stereo not given)
inactive: [1] 9.4% | [2] -3.15% | [3] 24.8% | [4] 15.1% | [5] -0.45% | [6] 14.7%

O=C(O)CCc1c(-c2ccccc2)c(-c2ccccc2)c2n1CCC2
inactive: [1] 49.5% | [2] 41% | [3] 56.5% | [4] -12.6% | [5] 33.9% | [6] 48.9%

COc1ccc(NC(=O)CC/C(CC(=O)c2ccco2)=N/Nc2ccc([N+](=O)[O-])cc2[N+](=O)[O-])cc1
inactive: [1] 21.4% | [2] -6.8% | [3] -0.05% | [4] 3.1% | [5] 22.1% | [6] 2.95%

CCCCCCCCCCCCCCCCCC[N+](C)(C)Cc1c(Cl)c(Cl)c(Cl)c(Cl)c1Cl
inactive: [1] 10.8% | [2] 8.9% | [3] 20.4% | [4] -18.9% | [5] 24.6% | [6] 1.65%

O=S(=O)(/C=C/c1ccc(Cl)cc1Cl)Cc1ccccc1CS(=O)(=O)/C=C/c1ccc(Cl)cc1Cl
inactive: [1] 4.85% | [2] 5.3% | [3] -27.6% | [4] -20.8% | [5] 6.95% | [6] -9.15%

COc1ccc(C2(C)OCCC(C)O2)cc1 (stereo not given)
inactive: [1] -0.25% | [2] -18.1% | [3] 0.1% | [4] -24.1% | [5] -5.2% | [6] 10.6%

O=C(O)CCC1CCc2cccc(OCC(=O)O)c2C1=O (stereo not given)
inactive: [1] 2% | [2] -4.3% | [3] -16.2% | [4] 23.5% | [5] -4.4% | [6] -11.7%

CC(=O)N(C(=O)CC(=O)N/N=C\c1ccc(Br)c(N(CCC#N)CCC#N)c1)c1ccc(Cl)cc1
inactive: [1] 7.7% | [2] 0.6% | [3] 8.1% | [4] -7.8% | [5] 6.2% | [6] -3.35%

COc1cc(OC)c(OC)cc1/C=C/c1cc[n+](C)c2ccccc12
inactive: [1] 9.1% | [2] -6.35% | [3] 11.6% | [4] -0.8% | [5] 4.95% | [6] 8.05%

O=c1nc(N2CCSCC2)ccn1C1OC(CO)C(O)C1O (stereo not given)
inactive: [1] -6.5% | [2] -6.7% | [3] -8.45% | [4] -5.75% | [5] -3.5% | [6] -2.25%

COc1cc(C=C(c2ccc(N(C)C)cc2)c2ccc(N(C)C)cc2)c2ccccc2c1OC
inactive: [1] 22.9% | [2] 14.5% | [3] 3.15% | [4] 27.3% | [5] -12.8% | [6] -42.5%

O=C(CNC(=O)C(CCC(=O)OCc1ccccc1)NC(=O)OCc1ccccc1)NCC(=O)NC(CO)C(=O)NCC(=O)Oc1ccc([N+](=O)[O-])cc1 (stereo not given) (Cbz-E(OBn)GGSG-ONp; configuration not given here)
inactive: [1] 3.75% | [2] 8.05% | [3] 21.4% | [4] -7.85% | [5] 1.65% | [6] 20.4%

O=c1[nH]nc(Cc2ccc(Cl)cc2)n1O
inactive: [1] 3.3% | [2] 5.3% | [3] 0.1% | [4] -26.6% | [5] -13.5% | [6] 1.65%

COc1cc2c(c3c1CCC(C)(C)O3)Cc1c(cc(OC)c(OC)c1CCC(C)(C)O)O2
inactive: [1] 41.8% | [2] -3.9% | [3] 3.6% | [4] 0.4% | [5] 3% | [6] 7.6%

c1ccc(-c2cnc(-c3ccccc3)cn2)cc1
inactive: [1] 1.3% | [2] 10.6% | [3] -6.15% | [4] 41.6% | [5] 6.75% | [6] -15.4%

c1ccc2[nH]c3[nH]c4[nH]c5ccccc5[nH]c4[nH]c3[nH]c2c1
inactive: [1] -29.2% | [2] -9.2% | [3] -20.6% | [4] -6.2% | [5] -8.5% | [6] -11.8%

CC(=O)Nc1ccc(S(=O)(=O)CCS(=O)(=O)c2ccc(NC(C)=O)cc2)cc1
inactive: [1] 7.35% | [2] 4.7% | [3] -16.1% | [4] -6.15% | [5] 3.65% | [6] -9.45%

CC(C)=CCCC(C)C=O (stereo not given)
inactive: [1] -11.6% | [2] -41.2% | [3] -19.4% | [4] 4% | [5] -20.1% | [6] 1.3%

CC(C)NC(=O)c1ccccc1Sc1ccccc1CN(C)C(C)C
inactive: [1] -11.3% | [2] 5.5% | [3] 7.1% | [4] 6.55% | [5] 8.9% | [6] 6.75%

Cc1c(C#N)c(=N)oc2ccccc12
inactive: [1] 7.9% | [2] 7.35% | [3] 22.8% | [4] 14.5% | [5] 18.1% | [6] -31.5%

C[N+](C)(CCOc1ccccc1)Cc1ccccc1
inactive: [1] 55% | [2] 25.8% | [3] 39.3% | [4] 26.8% | [5] 48% | [6] 31.5%

O=C1NC(=O)N2CCCOC2C1c1ccccc1 (stereo not given)
inactive: [1] 0.2% | [2] -5.5% | [3] 0.4% | [4] -10.2% | [5] -2.7% | [6] 22.3%

O=[N+]([O-])c1c(Cl)cc(Cl)c([N+](=O)[O-])c1-c1ccccc1
inactive: [1] -17.1% | [2] 9.1% | [3] -14.3% | [4] 7.75% | [5] 14.2% | [6] -31.7%

O=c1c2c(oc3cc(OCC4CO4)ccc13)CCC2 (stereo not given)
inactive: [1] -0.4% | [2] -7.7% | [3] -28.2% | [4] -24.9% | [5] -9.05% | [6] -21.4%

CCN(CC)Cc1cc(OC)c(OC)c(OC)c1
inactive: [1] -8.3% | [2] -14.5% | [3] -6.6% | [4] -50.9% | [5] 7% | [6] -18.1%

CC/C(C)=N/C(=O)NN
inactive: [1] -20.1% | [2] 8.75% | [3] -16.2% | [4] 19.3% | [5] 35.5% | [6] 20.3%

CCOC(=O)CC[C@@H](NC(=O)c1ccc(NCc2ccc3nc(OC)c(OC)nc3c2)cc1)C(=O)OCC
inactive: [1] 2.7% | [2] -10.2% | [3] -4.15% | [4] -9.55% | [5] 15.8% | [6] -13.4%

O=C1CC(CC(=O)c2ccc(Br)cc2)C(=O)/C1=C(/O)c1ccc(Br)cc1 (stereo not given)
inactive: [1] 21.7% | [2] 14.2% | [3] 36.8% | [4] 38% | [5] 22.9% | [6] 48.8%

O=C(/C=N\O)Nc1ccccc1O
inactive: [1] 2.6% | [2] 4.3% | [3] -24.4% | [4] -11.6% | [5] -5.15% | [6] -1.9%

O=c1nnc(O)c2n(O)cccc1-2
inactive: [1] -24.2% | [2] -11.8% | [3] 6.55% | [4] -42.5% | [5] -1.75% | [6] 14%

CC(C)=CCN(N=O)c1ncnc2nc[nH]c12
inactive: [1] -10.1% | [2] 31.1% | [3] -24.8% | [4] -2.5% | [5] 18.9% | [6] 9.85%

COc1ccc(C/C=N/Nc2ccc([N+](=O)[O-])cc2[N+](=O)[O-])cc1OC
inactive: [1] 1.7% | [2] -8.05% | [3] -2.3% | [4] 3.45% | [5] -6.3% | [6] -0.55%

COc1ccc(C2C3=C(CC(C)(C)CC3=O)Oc3cc4c(cc32)OCO4)cc1 (stereo not given)
inactive: [1] -2.7% | [2] -0.05% | [3] -25% | [4] -0.45% | [5] 0% | [6] -4.95%

O=C(O)c1ccc(Br)cc1C(=O)O
inactive: [1] 7.6% | [2] 3.6% | [3] 1.5% | [4] 4.35% | [5] 4.65% | [6] -1.6%

CCOC(=O)C(C)CC(=O)C(C)CC(=O)C(C)C (stereo not given)
inactive: [1] -9.95% | [2] 6.1% | [3] -13.3% | [4] -14.2% | [5] -9.75% | [6] -5.05%

O=C(Cc1ccccc1)NC(=O)Nc1ccccc1
inactive: [1] -7.5% | [2] -10.2% | [3] -8.4% | [4] -0.15% | [5] -3.1% | [6] 0.4%

COC(=O)C1=C(CO)C2C=CC1C2 (stereo not given)
inactive: [1] 3.25% | [2] 26.1% | [3] -1.1% | [4] 6.55% | [5] 6.15% | [6] 6.7%

C=C1C(=O)OC2(C)CCC1CC1OC1(C)CC/C=C(\C)CCC2OC(C)=O (stereo not given)
inactive: [1] -3.95% | [2] -6.55% | [3] 17.4% | [4] 8.25% | [5] -3% | [6] 7.85%

C=CC/C=C/CCC
inactive: [1] 34.6% | [2] -2.7% | [3] -7.85% | [4] -21.8% | [5] -2.4% | [6] -9.7%

Cc1cccc(Nc2nnc(Nc3cccc(C)n3)c3ccccc23)n1
inactive: [1] -2.15% | [2] -4.5% | [3] -2.75% | [4] -4.25% | [5] -3.8% | [6] 4%
